Bioassay records deposited in PubChem by National Center for Advancing Translational Sciences (NCATS).
Shown are actives, neighbours in structure and some others; about 5.7% of the full set was active somewhere.
JMJD2E inh: JMJD2E (human) inhibition; B2RXH2; AID 2147; Potency, µM (highest dose often 57.1 µM), actives largely listed as inhibitors; JMJD2E catalytic domain, FDH-coupled NADH fluorescence (FDH is formaldehyde dehydrogenase); 230,000 tested, 1.6% active; active means well fitted inhibition curve with a large enough effect, not every such curve was filed as active; inconclusive means small, poorly fitted or top-dose-only effect, or another doubt; inactive means no such curve, though single readings can be large or run the other way; further: nearly all actives have a fitted effect of over 50% in size
Target sequence (B2RXH2 1-337 limits assumed): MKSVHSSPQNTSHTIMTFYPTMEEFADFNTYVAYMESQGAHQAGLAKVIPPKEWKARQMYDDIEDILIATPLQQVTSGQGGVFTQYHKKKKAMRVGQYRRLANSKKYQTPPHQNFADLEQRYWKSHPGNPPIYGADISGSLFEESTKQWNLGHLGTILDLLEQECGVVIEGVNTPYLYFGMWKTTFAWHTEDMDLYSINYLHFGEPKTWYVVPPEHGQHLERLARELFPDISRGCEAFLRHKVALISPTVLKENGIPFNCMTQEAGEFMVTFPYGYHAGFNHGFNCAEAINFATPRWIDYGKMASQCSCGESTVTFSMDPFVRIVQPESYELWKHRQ
HP1b chromo inh: HP1-beta chromodomain-methylated histone interaction inhibition; P83916; AlphaScreen HP1-beta / biotin-H3K9me3 peptide binding; Potency, µM (top dose mostly 114 µM), most hits filed as inhibitors; 390,000 tested, 0.56% active; AID 540317; further: nearly all actives have a fitted effect of over 70% in size
Target sequence (P83916 whole entry, looked up): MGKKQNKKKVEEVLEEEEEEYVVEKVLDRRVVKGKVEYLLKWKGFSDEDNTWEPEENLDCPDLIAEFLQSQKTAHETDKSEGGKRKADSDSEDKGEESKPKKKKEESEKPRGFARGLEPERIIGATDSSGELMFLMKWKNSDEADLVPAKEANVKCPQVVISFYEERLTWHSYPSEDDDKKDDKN
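HP1-beta protein (50 nM final) preincubated 30 min at room temperature with biotinylated H3(1-18)K9me3 peptide (50 nM) in PBS pH 7.4, 0.01% Tween-20, then compound added for 30 min. AlphaScreen streptavidin donor/nickel chelate acceptor beads (10 ug/mL final), 30 min dark, luminescence read.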
JMJD2A Tudor: inhibitors of human JMJD2A Tudor domain. Potency, µM (titrated, usually from 114 µM), usual class: inhibitors. AID 504339. AlphaScreen JMJD2A-Tudor / H3K4me3 peptide binding. 390,000 tested, 4.4% active. O75164; further: nearly all actives have a fitted effect of over 50% in size
L3MBTL1 block: L3MBTL1 (human) inhibition; AlphaScreen L3MBTL1–H3K9me1 peptide binding; 230,000 tested, 0.66% active; Q9Y468; Potency, µM (top dose mostly 57.1 µM), hits mostly inhibitors; further: nearly all actives have a fitted effect of over 60% in size
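L3MBTL1 50 nM + b-AHA-H3(1-15)K9me1 75 nM, 30 min RT; compound added, 30 min RT; streptavidin donor/Ni-chelate acceptor beads 10 ug/mL each final, 30 min RT dark; AlphaScreen read.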
PI5P4Ka inh: PI5P4K alpha (human) kinase inhibition; PI5P4Kalpha enzyme, ADP-Glo luminescence, 60 min; stronger effect = lower value; max response, %; 330,000 tested, 1.2% active; AID 652105; active means max response of -50% or lower; inconclusive means between -30% and -50%; inactive means -30% or higher; further: value at the top dose of about 77 µM
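Enzyme plus substrate dispensed, test compounds pinned in, then ATP (5 microM final) added. After 60 min at RT, ADP-Glo reagent 1 for 45 min and reagent 2 for 30 min preceded luminescence imaging.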
BAZ2B block: blocks human BAZ2B. Potency, µM (series often up to 114 µM), most hits filed as inhibitors. AID 504333. 360,000 tested, 4.4% active. AlphaScreen BAZ2B-H3K14Ac peptide displacement. Q9UIF8; further: nearly all actives have a fitted effect of over 60% in size
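AlphaScreen displacement: compounds (up to 110uM) incubated 30 min at room temperature with a preformed 50 nM BAZ2B/50 nM biotinylated H3K14Ac peptide complex in PBS pH 7.4 with Tween-20. Donor and acceptor beads at 10 ug/mL final added, 20 min light-protected before reading.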
Numbers stand for hits; . = inactive; ? = inconclusive; / = no result shown; ! = not active in a repeat; [ ] = dose if it differs, or a comment. Unless noted, the call rests on the fitted dose curve; in most records, active means well fitted inhibition curve with a large enough effect; inconclusive means small, poorly fitted or top-dose-only effect; inactive means no such curve, though single readings can be large or run the other way.

SMILES	JMJD2E inh	HP1b chromo inh	JMJD2A Tudor	L3MBTL1 block	PI5P4Ka inh	BAZ2B block
CCN1C(=O)C(NC(C)=O)c2cc(OC)ccc21 (centres undefined)	.	.	.	.	.	.
CCCN(CC(=O)Nc1ccccc1C)C(=O)CSc1ccccc1C	/	.	.	.	.	.
C=CCCN(Cc1ccc(OC)cc1)S(=O)(=O)c1ccccc1Br	/	.	.	/	/	/
Cc1ccc(C)c(S(=O)(=O)Nc2nc3ccc(S(N)(=O)=O)cc3s2)c1	?	.	50µM	/	.	.
CC1CCN(S(=O)(=O)c2ccc3c(c2)c(=O)c(C(=O)NCc2ccc(Cl)cc2)cn3C)CC1	/	.	.	/	/	/
COCCNC(=O)C1(C(F)(F)F)C/C(=C/CCO)CCCO1 (centres undefined)	/	.	.	/	/	/
COCc1cc(C)nc(OCC(=O)N/N=C/c2ccc(-c3cc([N+](=O)[O-])ccc3C)o2)c1C#N	?	.	.	.	.	.
CCOC(=O)c1ccc2c(c1)N(CC(=O)Nc1ccc(C)cc1C)C(=O)c1ccccc1S2	/	.	.	/	/	.
Cc1cccc(N2CC(C(=O)Nc3ccc(S(=O)(=O)NCC4CCCO4)cc3)CC2=O)c1C (centres undefined)	/	.	.	/	.	.
COc1ccc2nc(N3C(=O)/C(=C/c4ccccc4)NC3=S)sc2c1	.	.	?	.	-62.8	.
COc1ccccc1N1CCN(CC(O)COc2cc(C)cc(C)c2)CC1 (centres undefined)	/	.	79µM	/	/	?
O=C(c1cccc([N+](=O)[O-])c1)c1ccc2[nH]c(=O)[nH]c2c1	/	.	.	/	.	.
O=C(NCc1ccccc1)c1nc(-c2ccc(Cl)cc2)n2c1CCCCC2	/	.	22.4µM	/	/	12.6µM
CNC(=O)N(O)C1N(/N=C/c2ccc(SC)cc2)C(=S)SC1(C)C (centres undefined)	/	.	.	/	.	.
CN1CCN(CC(=O)n2c3c(c4ccccc42)CCCC3)CC1	.	.	56µM	.	/	?
O=c1cc(-c2ccc(O)c(-c3c(O)cc(O)c4c(=O)cc(-c5ccc(O)cc5)oc34)c2)oc2cc(O)cc(O)c12	.	.	?	.	-96	.
Cc1nn(-c2ccccc2)c2c1N(CC(=O)NCc1ccc(N(C)C)cc1)C(=O)CS2	/	.	.	/	/	?
FC(F)(F)c1ccc(C2Nc3cccc4cccc(c34)N2)cc1	.	.	?	.	.	40µM
OC(CN1CCC(Cc2ccccc2)CC1)C(F)(F)F (centres undefined)	/	.	.	/	.	.
CCOc1ccccc1N1CCN(S(=O)(=O)c2cc(C)ccc2OC)CC1	.	.	.	.	.	.
Cc1cc(NC(=O)C2CC2)ncc1NC(=O)c1ccccn1	.	.	.	.	.	79µM
COc1ccc(CN(C(=O)/C=C/c2ccco2)C2CCS(=O)(=O)C2)cc1 (centres undefined)	.	.	?	.	?	50µM
CCCOc1cccc(-c2cc(C(=O)N/N=C/c3ccccn3)c3ccccc3n2)c1	/	.	?	/	.	.
O=C1C(NS(=O)(=O)c2cccs2)=C(N2CCN(c3cccc(C(F)(F)F)c3)CC2)C(=O)c2ccccc21	.	?	39.8µM	/	.	10µM
C=CCOc1ccc(C2/C(=C(\O)c3ccc4c(c3)CC(C)O4)C(=O)C(=O)N2CCN2CCOCC2)cc1OCC (centres undefined)	/	.	35µM	/	.	79µM
SMILES	JMJD2E inh	HP1b chromo inh	JMJD2A Tudor	L3MBTL1 block	PI5P4Ka inh	BAZ2B block
CCN(c1ccccc1)S(=O)(=O)c1ccc2[nH]cc(C(=O)NCc3ccc(C)cc3)c(=O)c2c1	/	.	56µM	/	/	.
O=C(C(Cc1ccccc1)n1cccc1)N1CCN(Cc2ccccc2)CC1 (centres undefined)	.	.	?	/	.	50µM
CC(C)=CCn1cnc2c1C(NOCc1ccccc1)=NCN2	.	/	/	/	/	/
CC(=O)NCc1ccc(C(=O)CSc2nnc(C3CC3)n2C2CC2)cc1	/	.	22µM	.	.	.
CCOC(=O)C(=N/O)/C(C)=N/NC(C)=O	.	.	.	/	.	.
Cc1ccc(S(=O)(=O)N2CCN(CC(=O)NC(=O)NCc3ccco3)CC2)cc1C	.	.	?	/	.	.
Cc1nnc(NC(=O)C2CCN(S(=O)(=O)c3ccc(F)c(F)c3)CC2)o1	/	.	50µM	.	.	/
CCC1(C)Cc2ccccc2-c2[nH][nH]c(=O)c21 (centres undefined)	?	.	.	/	.	.
O=C(NNc1ccc(Cl)cc1)c1c(F)cccc1Cl	.	.	.	.	.	.
Cc1ccc(OCC(=O)N2CCC(N3CCCCCC3)CC2)cc1	.	.	6.31µM	.	.	56.2µM
COc1cc2ccccc2cc1C(=O)N1CCCC(C(F)(F)F)C1 (centres undefined)	/	?	.	.	.	.
N#C/C(=C\c1ccc(O)c(O)c1)S(=O)(=O)c1ccccc1	25µM	?	?	?	.	10µM
Cn1nc(Cc2n[nH]c(=S)n2C)c2ccccc2c1=O	.	.	4µM	/	.	.
COc1cc2c(cc1OC)/C(=C/C(=O)c1ccc([N+](=O)[O-])c(C)c1)NCC2	/	.	20µM	/	.	.
CCN1CCN(C(c2cccc(OC)c2)c2c(O)cc(C)n(Cc3ccco3)c2=O)CC1 (centres undefined)	/	.	.	/	/	.
